According to PubChem BioAssay (NCATS):
“And” between values parts separate entries of the source, which are not always exact repeats. Identical values can stand only once. Records with an inconclusive call do not appear. Where a call stands in place of a potency, no number is given. The source made the active and inactive calls. Unless noted, the call rests on the fitted dose curve; in most records, active means well fitted curve in the direction sought with a large enough effect; inconclusive means small, poorly fitted or top-dose-only effect, or another doubt; inactive means no such curve, though single readings can be large; an effect the other way counts as inactive or inconclusive.

What was measured:
[1] = target: Vitamin D3 receptor (Homo sapiens) (UniProt P11473); assay: qHTS assay for small molecule agonists of vitamin D receptor signaling (AID 588543; calls by dose curve)
Vitamin D3 receptor (Homo sapiens), sequence (P11473 whole entry, looked up): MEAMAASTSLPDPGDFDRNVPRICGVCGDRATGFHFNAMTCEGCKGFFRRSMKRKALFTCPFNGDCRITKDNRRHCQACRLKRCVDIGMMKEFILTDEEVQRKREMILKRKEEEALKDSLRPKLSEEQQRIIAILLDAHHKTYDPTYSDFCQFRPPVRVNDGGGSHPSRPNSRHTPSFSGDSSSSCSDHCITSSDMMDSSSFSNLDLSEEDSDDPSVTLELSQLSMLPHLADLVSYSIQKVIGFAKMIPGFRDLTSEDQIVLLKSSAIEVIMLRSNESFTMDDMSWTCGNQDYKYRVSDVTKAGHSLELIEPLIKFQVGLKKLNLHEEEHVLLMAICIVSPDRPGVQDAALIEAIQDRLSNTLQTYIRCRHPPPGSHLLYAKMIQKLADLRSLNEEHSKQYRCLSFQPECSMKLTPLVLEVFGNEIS
Outline: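 qHTS in agonist mode: compound titrations stimulate a VDR-driven β-lactamase reporter in HEK293T cells over 16 h at 37 °C. Response normalized to 50 nM 1α,25-dihydroxyvitamin D3 = 100%, DMSO = 0%; Hill fitting gives EC50 and maximal response.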

[2] = qHTS assay for small molecule agonists of retinoid X receptor alpha signaling (AID 588544; calls by dose curve); conditions: HEK293T RXRa-UAS-bla, beta-lactamase reporter, 18 h; 530 nm emission
[3] = target: Retinoic acid receptor RXR-alpha (Homo sapiens) (UniProt P19793); assay: as above
Retinoic acid receptor RXR-alpha (Homo sapiens), sequence (P19793 whole entry, looked up): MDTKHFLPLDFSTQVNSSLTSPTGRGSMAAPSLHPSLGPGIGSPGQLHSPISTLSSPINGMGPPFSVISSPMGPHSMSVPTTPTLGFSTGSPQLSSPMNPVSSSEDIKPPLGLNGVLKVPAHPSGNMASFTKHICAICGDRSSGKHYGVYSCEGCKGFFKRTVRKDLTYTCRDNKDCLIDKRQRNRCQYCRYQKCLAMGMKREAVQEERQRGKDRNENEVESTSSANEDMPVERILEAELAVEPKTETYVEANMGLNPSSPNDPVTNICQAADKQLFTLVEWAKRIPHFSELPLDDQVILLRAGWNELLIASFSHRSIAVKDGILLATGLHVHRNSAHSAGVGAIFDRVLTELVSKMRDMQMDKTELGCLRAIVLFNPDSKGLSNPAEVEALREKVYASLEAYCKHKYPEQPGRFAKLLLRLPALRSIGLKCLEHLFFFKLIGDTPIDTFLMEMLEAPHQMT

[4] = target: Thyroid hormone receptor beta (Homo sapiens) (UniProt P10828); assay: qHTS assay for small molecule antagonists of thyroid hormone receptor beta signaling (AID 588547; active means well fitted inhibition curve with a large enough effect in the signal ratio, with a control signal flat, not every such curve was filed as active; the % refers to the signal ratio;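 further: cells stimulated with 0.4 nM T3 agonist during compound exposure; series mostly up to about 77 µM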); conditions: TR-UAS-bla HEK293, beta-lactamase ratio, antagonist mode, 18 h
Thyroid hormone receptor beta (Homo sapiens), sequence (P10828 whole entry, looked up): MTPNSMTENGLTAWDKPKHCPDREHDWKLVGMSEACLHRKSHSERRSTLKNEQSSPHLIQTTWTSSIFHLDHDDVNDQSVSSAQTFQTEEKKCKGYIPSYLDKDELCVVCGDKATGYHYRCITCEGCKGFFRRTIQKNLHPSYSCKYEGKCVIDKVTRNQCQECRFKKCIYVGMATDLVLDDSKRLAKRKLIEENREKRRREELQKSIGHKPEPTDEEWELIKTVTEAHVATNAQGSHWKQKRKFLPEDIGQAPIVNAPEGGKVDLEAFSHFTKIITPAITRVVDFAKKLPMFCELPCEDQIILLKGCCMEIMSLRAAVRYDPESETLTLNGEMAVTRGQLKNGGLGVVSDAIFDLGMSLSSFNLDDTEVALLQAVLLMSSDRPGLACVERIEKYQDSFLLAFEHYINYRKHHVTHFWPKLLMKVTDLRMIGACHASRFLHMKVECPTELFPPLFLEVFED
Outline: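 Inhibition of T3-driven (0.4nM final) beta-lactamase reporter activity was measured over 0.59 nM to 92 uM compound after 18 h at 37 C. The cells were GripTite HEK293 TR-UAS-bla in charcoal/dextran-stripped serum, with CCF4 ratio read-out and IC50 from Hill fits.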

[5] = target: Voltage-gated inwardly rectifying potassium channel KCNH2 (Homo sapiens) (UniProt Q12809); assay: qHTS Assay for Small Molecule Inhibitors of the Human hERG Channel Activity (AID 588834);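 further: U2OS cells transduced with hERG by BacMam; top concentration of the series differs between compounds; lower thallium flux fluorescence means stronger hERG block; nearly all actives have a fitted effect of over 50% in size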
Voltage-gated inwardly rectifying potassium channel KCNH2 (Homo sapiens), sequence (Q12809 whole entry, looked up): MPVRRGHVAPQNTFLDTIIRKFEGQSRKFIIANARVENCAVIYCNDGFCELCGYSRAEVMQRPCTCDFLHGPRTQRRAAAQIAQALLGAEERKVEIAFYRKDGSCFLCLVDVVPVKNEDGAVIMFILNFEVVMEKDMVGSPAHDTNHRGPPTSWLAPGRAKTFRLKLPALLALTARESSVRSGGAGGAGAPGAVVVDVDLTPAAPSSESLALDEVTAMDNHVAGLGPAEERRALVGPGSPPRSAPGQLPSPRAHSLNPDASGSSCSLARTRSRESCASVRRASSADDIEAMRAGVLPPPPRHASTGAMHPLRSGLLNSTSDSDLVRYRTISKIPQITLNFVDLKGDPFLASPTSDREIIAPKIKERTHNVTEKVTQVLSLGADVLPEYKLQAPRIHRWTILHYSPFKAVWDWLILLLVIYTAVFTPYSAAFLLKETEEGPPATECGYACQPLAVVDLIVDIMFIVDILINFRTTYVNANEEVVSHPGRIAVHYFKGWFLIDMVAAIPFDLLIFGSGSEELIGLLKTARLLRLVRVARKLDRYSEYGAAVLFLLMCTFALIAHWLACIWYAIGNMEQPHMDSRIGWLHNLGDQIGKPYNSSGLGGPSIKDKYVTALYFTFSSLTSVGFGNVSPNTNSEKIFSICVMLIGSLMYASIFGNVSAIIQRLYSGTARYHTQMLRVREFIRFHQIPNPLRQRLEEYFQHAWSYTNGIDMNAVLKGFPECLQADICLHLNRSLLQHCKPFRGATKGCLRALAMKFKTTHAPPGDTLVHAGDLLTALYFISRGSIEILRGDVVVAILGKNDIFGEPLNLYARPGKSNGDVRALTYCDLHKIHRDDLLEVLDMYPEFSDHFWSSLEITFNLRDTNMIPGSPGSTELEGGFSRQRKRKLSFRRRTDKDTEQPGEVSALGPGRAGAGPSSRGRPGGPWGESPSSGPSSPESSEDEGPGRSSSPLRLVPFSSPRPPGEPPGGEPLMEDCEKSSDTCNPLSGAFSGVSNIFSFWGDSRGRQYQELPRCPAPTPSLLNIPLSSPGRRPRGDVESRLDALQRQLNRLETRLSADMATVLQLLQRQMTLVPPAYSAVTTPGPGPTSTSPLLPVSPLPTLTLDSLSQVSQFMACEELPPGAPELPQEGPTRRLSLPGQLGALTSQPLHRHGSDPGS
Outline: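 Cells were infected with hERG-BacMam virus for 4 hrs at room temperature, grown overnight, then seeded at 2000/well. After dye loading and roughly 10 min compound treatment, thallium influx was triggered and fluorescence recorded.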

[6] = target: Glutaminase kidney isoform, mitochondrial (Homo sapiens) (UniProt O94925); assay: qHTS for Inhibitors of Glutaminase (GLS): LOPAC Validation (AID 624146); further: nearly all actives have a fitted effect of over 60% in size; further: potency means the concentration at half of the fitted maximal effect
Glutaminase kidney isoform, mitochondrial (Homo sapiens), sequence (O94925 whole entry, looked up, canonical isoform): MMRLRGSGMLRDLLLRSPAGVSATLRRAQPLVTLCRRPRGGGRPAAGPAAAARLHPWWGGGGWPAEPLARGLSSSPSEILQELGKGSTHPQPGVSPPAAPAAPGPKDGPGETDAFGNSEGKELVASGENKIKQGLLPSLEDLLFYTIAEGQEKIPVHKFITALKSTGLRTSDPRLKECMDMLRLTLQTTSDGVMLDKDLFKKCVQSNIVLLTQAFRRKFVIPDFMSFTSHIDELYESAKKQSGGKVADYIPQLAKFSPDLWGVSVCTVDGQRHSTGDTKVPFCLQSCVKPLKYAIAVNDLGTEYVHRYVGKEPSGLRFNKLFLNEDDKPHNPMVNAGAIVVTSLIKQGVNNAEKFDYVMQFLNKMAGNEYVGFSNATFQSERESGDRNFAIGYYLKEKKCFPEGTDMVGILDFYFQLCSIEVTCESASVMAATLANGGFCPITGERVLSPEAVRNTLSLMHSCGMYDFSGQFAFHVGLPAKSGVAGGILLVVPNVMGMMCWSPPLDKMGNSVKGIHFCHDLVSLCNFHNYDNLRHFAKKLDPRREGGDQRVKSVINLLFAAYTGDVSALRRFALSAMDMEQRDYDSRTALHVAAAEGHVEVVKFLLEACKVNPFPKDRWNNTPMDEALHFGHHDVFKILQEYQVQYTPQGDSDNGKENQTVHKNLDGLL
Outline: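 Two-point fluorescence kinetic (t0, 30 min RT) for hKGA; glutamate detected via glutamate oxidase–HRP–Amplex Red. Substrate: 1 mM L-glutamine solution; buffer 45 mM KH2PO4, pH 8.2.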

[7] = target: Bile acid receptor (Homo sapiens) (UniProt Q96RI1); assay: qHTS assay for small molecule antagonists of farnesoid X receptor signaling (AID 588526; calls by dose curve)
Bile acid receptor (Homo sapiens), sequence (Q96RI1 whole entry, looked up): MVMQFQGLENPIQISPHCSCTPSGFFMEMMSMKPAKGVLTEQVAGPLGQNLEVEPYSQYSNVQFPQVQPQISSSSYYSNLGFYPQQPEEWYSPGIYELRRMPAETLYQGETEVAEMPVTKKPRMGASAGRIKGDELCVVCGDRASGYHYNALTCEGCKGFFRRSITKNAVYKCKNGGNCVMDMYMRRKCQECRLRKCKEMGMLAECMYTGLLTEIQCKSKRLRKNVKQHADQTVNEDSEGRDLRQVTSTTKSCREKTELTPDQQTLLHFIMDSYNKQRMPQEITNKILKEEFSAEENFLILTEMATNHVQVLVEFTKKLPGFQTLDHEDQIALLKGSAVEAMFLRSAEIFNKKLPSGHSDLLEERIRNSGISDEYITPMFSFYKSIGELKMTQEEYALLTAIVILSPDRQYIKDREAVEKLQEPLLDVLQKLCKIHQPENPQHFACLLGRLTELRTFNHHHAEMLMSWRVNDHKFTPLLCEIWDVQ
Outline: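 Beta-lactamase reporter antagonist mode: HEK293T FXR-UAS-bla cells, titrated compound, CDCA stimulation, 16 h 37 C, CCF4 dye 2 h RT. Data normalized to CDCA 50 uM and DMSO; Hill-fit IC50.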

[8] = qHTS assay for small molecule antagonists of peroxisome proliferator-activated receptor delta signaling (AID 588535); conditions: HEK293T PPARd-UAS-bla, beta-lactamase FRET ratio, 18 h; 460 nm channel;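 further: cells co-treated with a PPAR-delta agonist as stimulator during compound exposure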
Outline: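 Antagonist-mode qHTS using GeneBLAzer PPAR-delta-UAS-bla HEK293T cells; compound exposure 18 hrs at 37 C over a titration. Ratiometric CCF4 fluorescence at 460/530 nm; concentration-response points fitted to the Hill equation.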

[9] = target: Peroxisome proliferator-activated receptor gamma (Homo sapiens) (UniProt P37231); assay: qHTS assay for small molecule agonists of peroxisome proliferator-activated receptor gamma signaling (AID 588536; active means well fitted curve in the direction sought with a large enough effect in the signal ratio, with a control signal flat, not every such curve was filed as active; the % refers to the signal ratio)
Peroxisome proliferator-activated receptor gamma (Homo sapiens), sequence (P37231 whole entry, looked up): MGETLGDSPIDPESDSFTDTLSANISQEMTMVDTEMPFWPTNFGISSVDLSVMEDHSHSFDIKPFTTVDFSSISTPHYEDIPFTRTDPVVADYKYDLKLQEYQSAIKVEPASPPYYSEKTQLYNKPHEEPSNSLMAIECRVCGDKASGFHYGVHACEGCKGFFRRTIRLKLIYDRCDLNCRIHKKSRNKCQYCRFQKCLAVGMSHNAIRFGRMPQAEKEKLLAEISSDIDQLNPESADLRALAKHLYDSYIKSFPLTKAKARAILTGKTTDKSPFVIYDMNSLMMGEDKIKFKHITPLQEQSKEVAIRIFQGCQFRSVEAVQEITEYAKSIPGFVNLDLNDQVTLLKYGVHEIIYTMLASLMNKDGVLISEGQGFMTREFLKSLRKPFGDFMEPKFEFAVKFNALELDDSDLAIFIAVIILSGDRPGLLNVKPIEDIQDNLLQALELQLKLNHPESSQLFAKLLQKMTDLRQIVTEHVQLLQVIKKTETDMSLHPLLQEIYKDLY
Outline: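 This is an agonist-mode beta-lactamase reporter assay in HEK293 PPAR-gamma-UAS-bla cells with 1% charcoal/dextran FBS. Compound titrations ran 16 h at 37 C before CCF4 detection. EC50 and efficacy are Hill fits scaled to 2 uM rosiglitazone (100%) and DMSO basal.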

[10] = target: Peroxisome proliferator-activated receptor gamma (Homo sapiens) (UniProt P37231); assay: qHTS assay for small molecule antagonists of peroxisome proliferator-activated receptor gamma signaling (AID 588537; active means well fitted inhibition curve with a large enough effect in the signal ratio, with a control signal flat, not every such curve was filed as active; the % refers to the signal ratio;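 further: reporter cells co-stimulated with 50 nM rosiglitazone agonist during compound treatment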)
Outline: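 Cell-based beta-lactamase assay; GW9662 served as the antagonist control. Stimulation used rosiglitazone, final 50 nM, 16 h, 37 C.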

[11] = target: Thyroid hormone receptor beta (Homo sapiens) (UniProt P10828); assay: qHTS assay for small molecule agonists of thyroid hormone receptor beta signaling (AID 588545; calls by dose curve)
Outline: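 Stimulation of a TR-driven beta-lactamase reporter was quantified in GripTite HEK 293 cells. Compound series ran for 18 hrs; curves were normalized to T3 and DMSO controls and fitted to yield EC50.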

[12] = qHTS assay for small molecule antagonists of retinoid X receptor alpha signaling (AID 588546; active means well fitted inhibition curve with a large enough effect in the signal ratio, with a control signal flat, not every such curve was filed as active; the % refers to the signal ratio;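 further: cells stimulated with 9-cis-retinoic acid as agonist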); conditions: HEK293T RXRa-UAS-bla, beta-lactamase ratio, antagonist mode; measured here: W530 green channel, cytotoxicity proxy
Outline: (§1)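 Beta-lactamase reporter inhibition, read as CCF4 fluorescence ratio (ex 405, em 460/530 nm) after 2 h at RT. HEK293T UAS-bla cells, 2500/well, were stimulated with 9-cis-RA at 500 or 100 nM final alongside test compound for 18 h at 37 C.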

[13] = target: Retinoic acid receptor RXR-alpha (Homo sapiens) (UniProt P19793); assay: as above; conditions: HEK293T RXRa-UAS-bla, beta-lactamase ratio, antagonist mode
Outline: as §1

[14] = target: Luciferin 4-monooxygenase (Photinus pyralis) (UniProt P08659); assay: Biochemical firefly luciferase enzyme assay for NPC (AID 624030);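 further: purified P. pyralis luciferase at 10 nM with luciferin and ATP substrate; series mostly up to about 59 µM; nearly all actives have a fitted effect of over 70% in size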
Luciferin 4-monooxygenase (Photinus pyralis), sequence (P08659 whole entry, looked up): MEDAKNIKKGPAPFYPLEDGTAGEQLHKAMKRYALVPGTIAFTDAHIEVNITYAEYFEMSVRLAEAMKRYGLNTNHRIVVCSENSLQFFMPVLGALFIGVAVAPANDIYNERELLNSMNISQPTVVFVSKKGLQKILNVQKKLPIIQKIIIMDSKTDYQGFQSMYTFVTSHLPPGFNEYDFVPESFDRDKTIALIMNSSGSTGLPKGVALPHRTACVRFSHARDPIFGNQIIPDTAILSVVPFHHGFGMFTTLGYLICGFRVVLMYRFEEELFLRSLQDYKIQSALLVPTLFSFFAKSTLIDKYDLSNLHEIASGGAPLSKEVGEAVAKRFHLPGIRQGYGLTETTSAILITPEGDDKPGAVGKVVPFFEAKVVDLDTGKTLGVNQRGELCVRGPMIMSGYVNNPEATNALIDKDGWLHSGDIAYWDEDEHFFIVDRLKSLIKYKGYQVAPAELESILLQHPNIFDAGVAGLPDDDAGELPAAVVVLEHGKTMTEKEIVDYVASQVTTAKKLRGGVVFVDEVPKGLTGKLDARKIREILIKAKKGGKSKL
Outline: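 Direct inhibition of firefly luciferase enzyme (10 nM final, 50 mM Tris Acetate) assessed by luminescence within 5 minutes. Percent activity scaled between DMSO and PTC124 positive control, with concentration-effect curves classified by fit quality and response.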

[15] = S16 Schwann cell viability assay (CellTiter-Glo assay) (AID 624031);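 further: cellular ATP luminescence as a viability measure; series mostly up to about 58 µM; nearly all actives have a fitted effect of over 70% in size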
Outline: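 Native S16 rat Schwann cells, 500-750 cells/well in DMEM with 10% FBS, dosed with compound after overnight culture and incubated 24h at 37 degree Celsius/5% CO2. Viability by CellTiter-Glo luminescence; % activity normalized to no-cell wells and DMSO-treated cells.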

[16] = S16 Schwann cell PMP22 intronic element firefly luciferase assay (AID 624032); further: nearly all actives have a fitted effect of over 30% in size; further: potency means the concentration at half of the fitted maximal effect
Outline: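 Luciferase reporter of PMP22 intronic-element expression in stably transfected S16 rat Schwann cells, read by ONE-Glo luminescence after 24 h compound exposure at 37 C. Activity scaled between DMSO (0%) and positive-control PTC124; concentration-effect curves quality-classified.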

[17] = S16 Schwann cell PMP22 intronic element beta-lactamase assay (AID 624044; calls by dose curve; further: nearly all actives have a fitted effect of over 15% in size)
Outline: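 Beta-lactamase reporter under a PMP22 intronic regulatory element in stable S16 rat Schwann cells; 24 h compound exposure. 460 nm blue signal normalized between DMSO (0%) and potassium clavulanate, with 535 nm FRET tracking viability; curves classed by r2 and response.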

[18] = qHTS of Trypanosoma Brucei Inhibitors: LOPAC Validation (AID 624147)
Outline: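 Luminescent Kinase-Glo Plus end-point after 45 min room-temperature reaction of T. brucei pyruvate kinase started with 130 uM ADP (final). Buffer TEA 50 mM pH 7.2 with KCl, MgCl2, BSA, Tween-20; titration-based qHTS with fitted concentration-effect curves.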

[19] = target: Androgen receptor (Homo sapiens) (UniProt P10275); assay: qHTS assay for small molecule agonists of androgen receptor signaling (AID 588515; active means well fitted curve in the direction sought with a large enough effect in the signal ratio, with a control signal flat; the % refers to the signal ratio); conditions: AR-UAS-bla HEK293, beta-lactamase ratio, agonist 16 h; stronger effect = higher value
Outline: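 Stimulation of an AR-responsive β-lactamase reporter in GripTite HEK293 cells was measured after 16 h compound exposure at 37 °C, via CCF4 fluorescence after 2 h RT. EC50 from Hill fits, normalized to R1881 at 30 nM.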

[20] = target: Androgen receptor (Homo sapiens) (UniProt P10275); assay: qHTS assay for small molecule antagonists of androgen receptor signaling (AID 588516; active means well fitted curve in the direction sought with a large enough effect in the signal ratio, with a control signal flat, not every such curve was filed as active; the % refers to the signal ratio)
Outline: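 Antagonist-mode qHTS: inhibition of R1881 (10 nM)-driven beta-lactamase expression in GripTite HEK 293 cells is measured after 16 h; values are Hill-derived IC50s normalized between R1881 and DMSO wells.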

SMILES | outcome [1] | max response [2] | outcome [3] | activity change % (negative = inhibition) [4] | Potency [5] | Potency [6] | outcome [7] | max response [8] | outcome [9] | outcome [10] | outcome [11] | max response [12] | max response [13] | Potency [14] | Potency [15] | Potency [16] | Potency [17] | outcome [18] | activation [19] | outcome [20]
NC(=O)c1ncn([C@@H]2O[C@H](CO)[C@@H](O)[C@H]2O)n1 | inactive | 18.3% | inactive | -19.8% (inactive) | inactive | inactive | – | – | – | – | – | – | – | – | – | – | – | – | – | –
COc1ccccc1O | inactive | -7.45% and -9.73% and 7.42% | inactive | 8.27% (inactive) and 8.42% (inactive) and 1.01% (inactive) | inactive | – | inactive | -6.63% and -4.79% | inactive | inactive | inactive | -10.5% and -8.87% and -4.21% | 0.752% (inactive) and 5.31% (inactive) and 3.65% (inactive) | inactive | inactive | inactive | – | – | – | –
CO/N=C(\C(=O)N[C@@H]1C(=O)N2C(C(=O)O)=C(CSc3nc(=O)c(O)nn3C)CS[C@H]12)c1csc(N)n1 | – | – | – | – | inactive | – | – | – | – | – | – | – | – | – | – | – | – | – | – | –
CN(C)CCOC(C)(c1ccccc1)c1ccccn1 (stereo not drawn) | inactive | 19.3% | inactive | -6.28% (inactive) | inactive | inactive | inactive | -48.6% | inactive | inactive | inactive | 3.38% | -25.1% (inactive) | – | – | – | – | inactive | – | –
CC(CN1c2ccccc2Sc2ccccc21)N(C)C (stereo not drawn) | – | 10.3% | inactive | -18.5% (inactive) | – | – | – | – | – | – | inactive | – | – | inactive | inactive | – | inactive | inactive | – | –
NCCNCCNCCN | inactive | 1.23% | inactive | -6.32% (inactive) | inactive | – | inactive | 26% | – | – | inactive | -7.08% | 10.1% (inactive) | inactive | inactive | inactive | – | – | – | –
N[C@H](C(=O)O)c1ccc(O)cc1 | – | – | – | – | inactive | – | – | – | – | – | – | – | – | – | – | – | – | – | – | –
NC(=O)N/N=C/c1ccc([N+](=O)[O-])o1 | inactive | – | – | 0.5% (inactive) | inactive | – | – | 4.74% | inactive | – | inactive | 1.55% and -8.19% | 5.86% (inactive) and 14.5% (inactive) | inactive | inactive | 10.2 µM (active) | inactive | – | – | –
CC(O)COc1ccccc1 (stereo not drawn) | inactive | -14.5% | inactive | -6.45% (inactive) | inactive | – | inactive | 6.24% | inactive | inactive | inactive | -7.54% | -2.29% (inactive) | inactive | inactive | inactive | – | – | 4.06% (inactive) | inactive
O=C1c2c(O)cccc2Cc2cccc(O)c21 | – | -24.2% | inactive | 3.09% (inactive) | inactive | – | inactive | -22% | inactive | – | inactive | -14.8% | 9.5% (inactive) | inactive | inactive | inactive | – | – | – | –
O=S(=O)(O)NC1CCCCC1 | inactive | – | – | 6.74% (inactive) | inactive | – | – | – | – | inactive | inactive | -8.27% | 5.18% (inactive) | inactive | inactive | inactive | – | – | – | –
NCCNCCNCCNCCN | inactive | -10.7% and -8.96% | inactive | -25.9% (inactive) and -19% (inactive) | inactive | – | – | – | – | inactive | inactive | -6.87% | -26.1% (inactive) | inactive | inactive | inactive | – | – | 15.1% (inactive) and -3.31% (inactive) | inactive
CNC(=O)Oc1ccc2c(c1)[C@]1(C)CCN(C)[C@@H]1N2C | inactive | -13.6% | inactive | 3.24% (inactive) | inactive | 10 µM (active) | inactive | – | inactive | inactive | inactive | -2.66% | 1.77% (inactive) | inactive | inactive | – | – | inactive | – | –
O=C1O[C@H]([C@@H](O)CO)C(O)=C1O | – | -15.9% and -7.94% | inactive | 4.68% (inactive) and -9.73% (inactive) | inactive | – | – | -14.8% | inactive | inactive | inactive | -3.01% | 1.04% (inactive) | inactive | inactive | inactive | – | – | – | –
CCCCOC(=O)c1ccc(O)cc1 | inactive | 0.828% and -8.13% | inactive | -4.41% (inactive) and 2.19% (inactive) | inactive | – | inactive | -14.2% | – | – | inactive | -11.5% and -9.16% | -15.2% (inactive) and -3.16% (inactive) | – | inactive | inactive | inactive | – | – | –
[Cl][In]([Cl])[Cl] | inactive | -5.94% | inactive | 2% (inactive) | inactive | – | – | 29.3% | – | – | – | -2.25% | 17.5% (inactive) | – | inactive | inactive | inactive | – | – | –
Cc1cccc(C)c1NC(=O)CN(CC(=O)O)CC(=O)O | – | – | – | – | inactive | – | – | – | – | – | – | – | – | inactive | inactive | inactive | – | – | – | –
Nc1ccc(S(=O)(=O)NC(=O)c2ccccc2)cc1 | – | – | – | – | inactive | – | – | – | – | – | – | – | – | inactive | inactive | inactive | – | – | – | –
CN1CCCCC1CCN1c2ccccc2Sc2ccc(S(C)=O)cc21 (stereo not drawn) | – | – | – | – | inactive | – | – | – | – | – | – | – | – | inactive | inactive | – | – | – | – | –
